Rows were chosen to be rich in hits. Some 2.8% of all compounds tested hit in one or more screens of this group.
PI5P4Ka inh = blocks human PI5P4K alpha kinase activity; P48426; PI5P4Kalpha enzyme, ADP-Glo luminescence, 60 min; stronger effect = lower value; 330,000 tested, 1.2% active; max response, %; AID 652105; active = max response of -50% or lower; inconclusive = between -30% and -50%; inactive = -30% or higher; also: value at the top dose of about 77 µM
Target sequence (P48426 whole entry, looked up): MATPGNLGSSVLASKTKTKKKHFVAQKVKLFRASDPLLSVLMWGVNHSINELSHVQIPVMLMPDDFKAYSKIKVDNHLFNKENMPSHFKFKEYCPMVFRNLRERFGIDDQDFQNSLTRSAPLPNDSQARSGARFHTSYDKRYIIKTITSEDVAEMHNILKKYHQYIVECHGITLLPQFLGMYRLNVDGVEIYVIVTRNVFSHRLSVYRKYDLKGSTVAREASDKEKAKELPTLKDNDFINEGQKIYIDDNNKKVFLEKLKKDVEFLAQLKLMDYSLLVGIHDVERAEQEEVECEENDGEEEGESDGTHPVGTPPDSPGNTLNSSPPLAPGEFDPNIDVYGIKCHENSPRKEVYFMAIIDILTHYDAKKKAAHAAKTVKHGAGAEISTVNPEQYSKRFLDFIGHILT
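ADP-Glo luminescence end-point read after a 60 min room-temperature kinase reaction of PI5P4Kalpha plus substrate, initiated with ATP at 5 microM final. Buffer: 0.038 M HEPES pH 7.4, EGTA, 0.1% CHAPS, 5% DMSO.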
POLI inh = blocks human DNA polymerase iota activity; 390,000 tested, 1% active; Q9UNA4; Potency, µM (doses to about 115 µM), usual class: inhibitors; AID 588590; Pol iota fluorescent replication assay, 10 min
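Pol iota at 10 nM preincubated 15 min with compounds at room temperature; reaction started with fluorescent substrate, 50 nM final. Fluorescence read kinetically at 0 and 10 min; buffer-only wells as negative control.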
Pol eta inh-1 = inhibitors of human DNA polymerase eta | Q9Y253 | Potency, µM (top dose mostly 114 µM), actives largely listed as inhibitors | 390,000 tested, 1.2% active | recombinant Pol eta, fluorescent DNA replication assay
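Fluorescent replication assay: 50 nM final substrate added after a 15 min room-temperature compound preincubation with 10 nM enzyme. Signal taken at 0 min and again at 10 min.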
WRN inhibitor = WRN helicase (human) inhibition; AID 651768; 360,000 tested, 0.46% active; WRN helicase unwinding, fluorescent forked duplex, kinetic; Potency, µM (doses to about 114 µM), hits mostly inhibitors; Q14191; also: nearly all actives have a fitted effect of over 55% in size
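Kinetic fluorescence helicase assay: unwinding of a quenched forked DNA duplex (100 nM final) with 2 mM ATP final raises red fluorescence (525/598 nm). Compounds sat 15 min at room temperature with 20 nM WRN beforehand.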
POLB inh = blocks human DNA polymerase beta activity. P06746. Pol beta primer extension/strand displacement, fluorescence kinetic. Potency, µM (doses to about 114 µM), hits mostly inhibitors. 340,000 tested, 1.3% active
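Values derive from four-parameter Hill fits of normalized kinetic data: reads at 0 and 10 min following addition of 50 nM substrate to 10 nM Pol beta preincubated 15 min with compound.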
Pol kappa inh-1 = blocks human DNA polymerase kappa activity; purified Pol kappa, fluorescent DNA synthesis assay, 10 min; Potency, µM (top dose mostly 107 µM), usual class: inhibitors; 400,000 tested, 0.53% active
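50 nM final substrate added after 15 min RT preincubation of 10 nM Pol kappa with compound; fluorescence read at 0 and 10 min.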
TbPGK inh = validation of Trypanosoma brucei phosphoglycerate kinase inhibitors; shares compounds with Pol kappa inh-1; TbPGK coupled GAPDH assay, Kinase-Glo luminescence; Potency, µM (top dose mostly 57.5 µM), actives largely listed as inhibitors; 500 tested, 79% active; also: nearly all actives have a fitted effect of over 65% in size
Pol iota confirm = Human Pol iota inhibitor confirmatory assay; shares compounds with Pol kappa inh-1; Pol iota primer extension, TAMRA/BHQ fluorescence; Potency, µM, most hits filed as inhibitors; 1,500 tested, 77% active
GALK confirm = confirmation of human galactokinase (GALK) inhibitors. shares compounds with Pol eta inh-1. purified GALK, Kinase-Glo ATP depletion luminescence. Potency, µM (titrated, usually from 115 µM), hits mostly inhibitors. 150 tested, 70% active
GALK redox cs = counter-screen for GALK inhibitors: redox cycling H2O2 generation | shares compounds with Pol eta inh-1 | Phenol red-HRP H2O2 redox cycling, absorbance 600 nm | Potency, µM (highest dose often 115 µM), usual class: inhibitors | 150 tested, 40% active
HEK293 tox = counter-screen for GALK inhibitors: HEK293 cell cytotoxicity | HEK-293 viability, ATP luminescence (CellTiter-Glo), 24/48 h | 170 tested, 10% active | shares compounds with Pol eta inh-1 | Potency, µM (highest dose often 46.1 µM), actives largely listed as inhibitors
Pol kappa inh-2 = confirmation of human DNA polymerase kappa inhibitors | Potency, µM, hits mostly inhibitors | shares compounds with Pol eta inh-1 | 920 tested, 76% active | purified Pol-kappa, fluorescent strand-displacement substrate | AID 720501
Pol eta inh-2 = Pol eta (human) inhibition, cherry-pick confirmation. shares compounds with Pol eta inh-1. Pol eta primer extension, TAMRA/BHQ fluorescence, 10 min. Potency, µM, most hits filed as inhibitors. 2,600 tested, 64% active. AID 720502
Hits are given with their value; – = inactive; ? = inconclusive; · = not tested or not shown; [ ] = another dose, or the depositor's remark. Unless noted, calls follow the shape of the dose curve; as a rule, active = well fitted curve in the direction sought with a large enough effect; inconclusive = small, poorly fitted or top-dose-only effect, or another doubt; inactive = no such curve, though single readings can be large; an effect the other way counts as inactive or inconclusive.

SMILES | PI5P4Ka inh | POLI inh | Pol eta inh-1 | WRN inhibitor | POLB inh | Pol kappa inh-1 | Pol iota confirm | Pol eta inh-2 | others
Cc1[nH]cnc1C(=O)N/N=C/c1c(Cl)cccc1Cl | ? | – | – | – | – | – | · | · | TbPGK inh=11.6µM
Cc1ccccc1Nc1cc2ccccc2c(=O)[nH]1 | – | ? | 11µM | ? | – | – | 75 | 38
CN(C)c1ccc(/C=N/NC(=O)c2ccccn2)cc1 | – | – | – | – | ? | – | · | · | TbPGK inh=?
Oc1ccc(/C=N/N=C(c2ccccc2)c2ccccc2)c(O)c1O | ? | ? | 3.2µM | 6.7µM | 2.8µM | ? | 11 | 43
Cc1csc(N=Nc2ccc(N(C)C)cc2)[n+]1[O-] | -55.5 | · | ? | – | · | · | · | · | TbPGK inh=13µM
COc1ccc(-c2ccc3c(c2)S(=O)(=O)c2cccc(C(=O)NCc4ccccc4Cl)c2C3=O)cc1OC | – | 10µM | ? | –[11.6 µM] | · | – | 17 | 27
CN(C)C(=O)c1cccc(-c2cc(NC=O)c3ncc(-c4ccc(F)cc4)n3c2)c1 | – | · | · | – | · | · | · | ·
O=C(/C=C/c1ccco1)Nc1ccccc1C(=O)O | – | ? | 10µM | ? | 12.6µM | 79.4µM | 29.9 | 23.9 | Pol kappa inh-2=7.52
Cc1ccc(-n2cccc2/C=C2\C(=N)N3N=C(c4ccco4)SC3=NC2=O)cc1 | ? | 20µM | 14µM | ? | 10µM | ? | ? | 76
COc1cc(/C=C2\SC(=O)N(CC(=O)Nc3cccc(C)c3)C2=O)cc([N+](=O)[O-])c1O | -91.7 | ? | 22.4µM | ? | – | – | 75.2 | 47.8 | TbPGK inh=?
O=C(O)c1cc(O)c2c(c1)[C@@H]([C@H]1c3cc(C(=O)O)cc(O)c3C(=O)c3c(O[C@@H]4O[C@H](CO)[C@@H](O)[C@H](O)[C@H]4O)cccc31)c1cccc(OC3O[C@H](CO)[C@@H](O)[C@H](O)[C@H]3O)c1C2=O (stereo partly specified) | -89 | – | – | 1.1µM | · | – | 3 | 6 | TbPGK inh=2.6µM;Pol kappa inh-2=2.7
O=[N+]([O-])c1ccc2nc(-c3ccc(Cl)cc3)[nH]c2c1 | ? | – | ? | – | – | – | · | ·
COc1cccc(-c2cnc3c(NC(C)=O)cc(-c4ccc(C(=O)N5CCOCC5)cc4)cn23)c1 | – | · | · | – | · | · | · | ·
CC(C)CSc1oc(-c2ccco2)nc1S(=O)(=O)c1ccccc1 | ? | – | ? | – | ? | – | · | ·
CCCC(C(=O)NCCC(C)C)N(Cc1ccccc1)C(=O)c1snc(C(N)=O)c1N (stereo unspecified) | – | – | – | – | – | – | · | ·
CC(C)/C=C/C(=O)N1CCC(N2CCC(C(=O)NCC3CCCO3)CC2)CC1 (stereo unspecified) | – | · | – | – | · | · | · | ·
O=C(COC(=O)CCN=C1NS(=O)(=O)c2ccccc21)NNC(=O)c1ccc(Cl)cc1 | – | – | – | – | · | – | · | ·
O=C(c1ccc(-c2ccccc2)cc1)N1CCN(c2ccccn2)CC1 | – | – | – | – | – | – | · | ·
CCOC(=O)N1CCc2c(sc3c2c(=O)n(Cc2ccccc2)c(=O)n3Cc2cccc(Cl)c2)C1 | · | – | – | · | – | – | · | ·
O=C1CC(=O)N(Cc2cccs2)C(=O)N1 | ? | – | – | – | – | – | · | ·
Cc1cccc(CN2C(=O)c3ccccc3Sc3ccc(C(=O)NC4CCCCC4)cc32)c1 | · | – | – | · | – | – | · | ·
C=C(c1ccccc1)c1ccccc1N | – | – | – | – | · | – | · | ·
Cc1ccc(S(=O)(=O)N2[C@@H](c3ccc(C(C)(C)C)cc3)C(C(=O)O)=CC[C@H]2c2ccc(Cl)cc2)cc1 | ? | ? | 79µM | ? | · | ? | ? | ? | Pol kappa inh-2=67
O=C(Nc1ccc2c(c1)C(=O)NC2=O)c1ccccc1 | – | – | – | – | – | – | · | ·
Cc1cc(C)n(CCc2nc(-c3ccco3)cs2)n1 | · | 14µM | 79µM | ? | 32µM | 71µM | 75 | 85
SMILES | PI5P4Ka inh | POLI inh | Pol eta inh-1 | WRN inhibitor | POLB inh | Pol kappa inh-1 | Pol iota confirm | Pol eta inh-2 | others
Cc1ccsc1C(=O)N/N=C/c1ccc2c(c1)OCO2 | – | – | – | – | – | – | · | · | TbPGK inh=18.3µM
COc1ccc(/C=C2\C(=O)NC(=S)N2C(=O)c2ccc(C)cc2)cc1 | ? | 17.8µM | 15.8µM | 56.2µM | 20µM | ? | ? | ?
O=C1CCCC2=C1C(c1ccc(O)c(O)c1)Nc1ccc3ncccc3c12 (stereo unspecified) | ? | 12.6µM | 35.5µM | ? | 11.2µM | 39.8µM | ? | ?
O=C(O)c1ccc(N/N=C/c2ccc3c(c2)OCO3)cc1 | ? | – | – | – | – | – | · | · | TbPGK inh=10.3µM
Cn1c(N=Nc2ccccc2)nc2ccccc21 | -74.3 | – | – | – | – | – | · | · | TbPGK inh=13µM
COc1ccc(-c2c(-c3cc(OC)cc(OC)c3)n(C)c3ccc(-c4ccc(S(N)(=O)=O)cc4)cc23)cc1 | – | – | – | – | · | – | · | ·
N#Cc1c(C(F)(F)F)cc(-c2ccccc2)[nH]c1=O | · | – | – | – | – | – | · | ·
CC(C)c1ccc([C@@H]2O[C@H](C)CC3=C2C(=O)OC(C)(C)O3)cc1 | – | · | · | – | · | · | · | ·
CCc1ccc(C(=O)c2cn(CC(=O)Nc3ccc4c(c3)OCO4)c3ccc(CC)cc3c2=O)cc1 | · | – | 89.1µM | · | 4.47µM | – | 42.3 | ?
COc1cccc(NC(=O)Cn2cc(C(=O)c3ccc(F)cc3)c(=O)c3cc(OC)ccc32)c1 | · | – | – | · | – | – | · | ·
